Assay [1] can be described thus: ACEA_ER_80hr: ACEA Biosciences xCELLigence Real-Time Cell Analysis on Estrogen Receptor Agonism for Proliferation (AID 2282667; active means hit-call score of the fitted dose curve at least 0.9, where 1 is the maximum). To be noted: T47D proliferation, impedance (xCELLigence), 80 h. Summed up:
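Impedance readout (RT-CES) of T47D proliferation at 80 h post-dose; gain of signal vs DMSO baseline. Compounds: 8 conc, 1:4 serial, top 100 uM final, ≤0.5% DMSO; biological duplicate.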

Assay [2] can be described thus: ATG_CRE_CIS: Attagene CIS-FACTORIAL HepG2 Assay for human cAMP Responsive Element (CRE) binding protein 3 (AID 2282926). Particulars: HepG2 CRE cis-reporter, Attagene multiplexed mRNA; actives raise or lower the signal. Summed up:
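Endogenous CRE-binding activity in HepG2 is reported through a cis-regulated transfected reporter. Following a day of exposure, mRNA levels are determined by reverse transcription PCR and fluorescent fragment analysis; fits run in both directions versus DMSO.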

In assay [3] the target is CCAAT/enhancer-binding protein beta (Homo sapiens) (UniProt P17676). The assay can be described thus: ATG_C_EBP_CIS: Attagene CIS-FACTORIAL HepG2 Assay for human CCAAT/Enhancer Binding Protein (C/EBP) beta (AID 2282927). Particulars: HepG2 Attagene cis-factorial transcription factor reporter; actives raise or lower the signal. Summed up: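 HepG2 transiently transfected with multiplexed reporter units under cis-regulatory promoters reporting endogenous C/EBPb activity. After 24 h exposure, reporter mRNA assayed by RT-PCR, fluorescent labelling, HpaI digestion and capillary electrophoresis; bidirectional fitting versus DMSO.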
Chain of CCAAT/enhancer-binding protein beta (Homo sapiens) (P17676 whole entry, looked up): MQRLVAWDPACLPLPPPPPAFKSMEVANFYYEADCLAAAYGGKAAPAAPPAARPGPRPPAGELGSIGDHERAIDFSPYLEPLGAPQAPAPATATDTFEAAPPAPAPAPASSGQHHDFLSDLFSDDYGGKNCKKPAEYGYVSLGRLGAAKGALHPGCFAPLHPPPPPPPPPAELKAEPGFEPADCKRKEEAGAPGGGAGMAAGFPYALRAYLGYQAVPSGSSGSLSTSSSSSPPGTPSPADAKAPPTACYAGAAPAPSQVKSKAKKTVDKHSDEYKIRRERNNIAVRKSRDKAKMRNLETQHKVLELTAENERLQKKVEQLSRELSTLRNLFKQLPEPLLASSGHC

Assay [4] in a line: ATG_CMV_CIS: Attagene CIS-FACTORIAL HepG2 Assay for human CMV (Internal Marker) (AID 2282928).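 Further: endpoint acts as a background internal control marker rather than a target.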 To be noted: HepG2 CMV promoter reporter, transcription factor profiling; actives raise or lower the signal. Summed up:
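HepG2 cells transiently transfected with multiple cis-regulated reporter units; 24 h compound exposure. Reporter mRNA quantified by RT-PCR, 6-FAM primer-extension labeling, HpaI digestion and capillary electrophoresis; bidirectional fitting against DMSO baseline.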

A short description of assay [5]: ATG_DR4_LXR_CIS: Attagene CIS-FACTORIAL HepG2 Assay for human Liver X Receptor (LXR), DR4 submotif (AID 2282929). Particulars: HepG2 Attagene DR4 cis-reporter, mRNA transcription; actives raise or lower the signal. Summed up:
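Measures endogenous transcription factor activity via a DR4-driven reporter transcript in human HepG2 cells. Compounds incubated 24 h; mRNA quantified by RT-PCR and capillary electrophoresis, analysed as gain or loss of signal versus DMSO.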

The target in assay [6] is Aryl hydrocarbon receptor (Homo sapiens) (UniProt P35869). The assay can be described thus: ATG_Ahr_CIS: Attagene CIS-FACTORIAL HepG2 Assay for human Aryl Hydrocarbon Receptor (Ahr) (AID 2282930). Particulars: HepG2 AhR cis-factorial reporter transcription; actives raise or lower the signal. Summed up: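 HepG2 cells transiently transfected with cis-element-driven multiplexed reporter units; endogenous AhR activity read as reporter mRNA 24 h after dosing, via RT-PCR, 6-FAM labelling, HpaI digestion and capillary electrophoresis. Bidirectional fit relative to DMSO.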
Chain of Aryl hydrocarbon receptor (Homo sapiens) (P35869 whole entry, looked up): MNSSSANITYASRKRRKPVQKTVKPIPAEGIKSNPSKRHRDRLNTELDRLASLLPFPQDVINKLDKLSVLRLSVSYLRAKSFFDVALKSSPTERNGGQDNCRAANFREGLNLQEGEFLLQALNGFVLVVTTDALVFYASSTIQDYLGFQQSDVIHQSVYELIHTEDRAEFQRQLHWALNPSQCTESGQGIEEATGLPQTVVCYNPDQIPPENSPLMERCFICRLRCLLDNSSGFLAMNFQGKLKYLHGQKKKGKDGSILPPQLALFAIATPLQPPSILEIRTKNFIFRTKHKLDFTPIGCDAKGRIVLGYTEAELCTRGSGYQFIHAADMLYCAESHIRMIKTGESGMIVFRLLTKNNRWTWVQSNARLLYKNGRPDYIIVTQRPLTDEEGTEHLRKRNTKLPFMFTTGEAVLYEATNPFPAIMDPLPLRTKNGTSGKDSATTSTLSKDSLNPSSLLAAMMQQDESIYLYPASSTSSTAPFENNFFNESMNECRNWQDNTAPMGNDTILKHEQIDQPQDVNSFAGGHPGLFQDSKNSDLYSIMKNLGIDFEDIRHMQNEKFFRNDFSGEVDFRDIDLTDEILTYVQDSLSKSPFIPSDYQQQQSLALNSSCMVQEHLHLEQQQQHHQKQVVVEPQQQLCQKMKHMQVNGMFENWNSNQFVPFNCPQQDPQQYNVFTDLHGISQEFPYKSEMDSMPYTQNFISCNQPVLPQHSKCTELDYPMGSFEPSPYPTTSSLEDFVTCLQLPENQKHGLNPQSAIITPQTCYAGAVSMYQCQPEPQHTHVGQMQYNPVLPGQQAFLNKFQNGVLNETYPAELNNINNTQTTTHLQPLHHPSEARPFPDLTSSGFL

Assay [7] in a line: ATG_AP_1_CIS: Attagene CIS-FACTORIAL HepG2 Assay for human Activator Protein 1 (AP-1) (AID 2282931). To be noted: HepG2 Attagene cis-factorial AP-1 reporter mRNA; actives raise or lower the signal. A digest of the protocol: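 Bidirectional concentration-response fitting against DMSO controls. Underlying signal: reporter mRNA from cis-promoter constructs in transiently transfected HepG2, measured after 24 h by RT-PCR and capillary electrophoresis.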

Assay [8] is described as follows: ATG_AP_2_CIS: Attagene CIS-FACTORIAL HepG2 Assay for human Activator Protein 2 (AP-2) (AID 2282932). To be noted: HepG2 AP-2 cis-reporter, Attagene transcription factor profiling; actives raise or lower the signal. Summed up: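 Multiplexed mRNA reporter assay in HepG2: cis-regulated units report endogenous factor activity after 24 h treatment. Fluorescence from capillary electrophoresis of RT-PCR products gives the signal, with DMSO as baseline.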

Assay [9] can be described thus: ATG_BRE_CIS: Attagene CIS-FACTORIAL HepG2 Assay for human Bone Morphogenetic Protein (BMP) Response Element (BRE) (AID 2282933). To be noted: HepG2 BMP response element reporter, Attagene transcription factor profiling; actives raise or lower the signal. A digest of the protocol:
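A HepG2 multiplex reporter system measured inducible reporter mRNA 24 h post-dosing. Detection: RT-PCR, 6-FAM primer extension, HpaI digestion, capillary electrophoresis. Activity fitted bidirectionally relative to DMSO.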

The target in assay [10] is Retinoic acid receptor alpha (Homo sapiens) (UniProt P10276). The assay can be described thus: ATG_DR5_RAR_CIS: Attagene CIS-FACTORIAL HepG2 Assay for human Retinoic Acid Receptor Alpha (RARE), DR5 submotif (AID 2282934).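 On AC50: reporter responds to endogenous RAR alpha beta and gamma in HepG2 not RARA alone.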 To be noted: HepG2 Attagene cis-factorial RARE DR5 reporter, mRNA; actives raise or lower the signal. A digest of the protocol: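 HepG2 cells transiently transfected with multiplexed reporter units; DR5 cis-element drives reporter through endogenous transcription factors. After 24 h dosing, reporter mRNA quantified by RT-PCR, fluorescent labeling, HpaI digestion and capillary electrophoresis; bidirectional fitting versus DMSO.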
Chain of Retinoic acid receptor alpha (Homo sapiens) (P10276 whole entry, looked up): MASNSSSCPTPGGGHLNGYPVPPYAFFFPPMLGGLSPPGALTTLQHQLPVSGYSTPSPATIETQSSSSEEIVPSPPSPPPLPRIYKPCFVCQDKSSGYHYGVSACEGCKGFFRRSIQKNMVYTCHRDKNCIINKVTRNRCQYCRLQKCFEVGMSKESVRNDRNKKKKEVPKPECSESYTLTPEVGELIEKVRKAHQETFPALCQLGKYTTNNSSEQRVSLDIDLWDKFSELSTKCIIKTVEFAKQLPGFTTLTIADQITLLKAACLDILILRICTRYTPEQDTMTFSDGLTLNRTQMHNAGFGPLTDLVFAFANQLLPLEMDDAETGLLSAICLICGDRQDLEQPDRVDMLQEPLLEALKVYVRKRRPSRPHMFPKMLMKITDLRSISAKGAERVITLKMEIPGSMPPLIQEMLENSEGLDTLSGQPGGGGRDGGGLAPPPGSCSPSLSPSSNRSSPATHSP

Inconclusive results are not listed. Activity calls are given as the source filed them. How the source made its calls, unless noted: active means hit-call score of the fitted dose curve at least 0.9, where 1 is the maximum; inactive means score below 0.9.

By AC50 is commonly meant the concentration giving half of the maximal activity seen.

In the case of `O=C(O)C=C(C(F)(F)F)C(F)(F)F`, the result in [1], in [2], in assay [3], in [4], in [5] and in [6] was inactive. The compound was called inactive in assay [7], in assay [8], in assay [9] and in [10].

As for `CCO[Si](CCC(F)(F)C(F)(F)C(F)(F)C(F)(F)C(F)(F)C(F)(F)F)(OCC)OCC`, the compound was called inactive in assay [1], in [2], in assay [3], in assay [4], in [5] and in [6]. Besides, the compound was called inactive in [7], in assay [8], in [9] and in [10].

For the compound `FC(F)(F)C(F)(F)C(F)(F)C(F)(F)C(F)(F)C(F)(F)C(F)(F)I`, the compound was classed as inactive in assay [1], in assay [2], in assay [3], in assay [4], in assay [5] and in assay [6]. Also, the call in [7], in assay [8], in [9] and in assay [10] was inactive.

With `CC(C)OC(=O)c1ccccc1C(=O)OC(C)C`, the compound was called inactive in [1], in assay [2], in assay [3], in assay [4], in assay [5] and in assay [6]. The call in assay [7], in [8], in assay [9] and in assay [10] was inactive.

For the compound `C=CC/C=C/C/C=C/C/C=C/C`, the result in assay [1], in assay [2], in assay [3], in assay [4], in assay [5] and in [6] was inactive. Further, the outcome in [7], in [8], in assay [9] and in assay [10] was inactive.

Regarding `O=C(OCCOCCOCCOC(=O)c1ccccc1)c1ccccc1`, the half-maximal activity concentration (AC50) in [1] was 10.8 µM (active). The call in assay [2], in [3], in assay [4], in assay [5], in assay [6] and in assay [7] was inactive. Also, the outcome in assay [8], in assay [9] and in assay [10] was inactive.

`CCc1c(Br)c(Br)c(Br)c(Br)c1Br`: the compound was classed as inactive in assay [1], in assay [2], in assay [3], in assay [4], in [5] and in [6]. For the same compound, the result in assay [7], in assay [8] and in assay [9] was inactive. Also, in assay [10], the concentration at half-maximal activity (AC50) is 16.4 µM (active).

Regarding `CNC(=S)NC`, the compound was classed as inactive in assay [1], in assay [2], in assay [3], in assay [4], in assay [5] and in [6]. In addition, the result in assay [7], in [8], in assay [9] and in assay [10] was inactive.

For `O=P(O)(O)OCCC(F)(F)C(F)(F)C(F)(F)C(F)(F)C(F)(F)C(F)(F)F`, the compound was called inactive in assay [1], in [2], in assay [3], in assay [4], in assay [5] and in assay [6]. The call in [7], in [8], in [9] and in [10] was inactive.

In the case of `FC(F)(Br)C(F)(F)C(F)(F)C(F)(F)C(F)(F)C(F)(F)Br`, the half-maximal activity concentration (AC50) in assay [1] is 42.7 µM (active). Moreover, the outcome in [2], in assay [3], in [4], in [5], in assay [6] and in [7] was inactive. Further, the call in [8], in assay [9] and in assay [10] was inactive.

With `O=C(O)C(F)(F)C(F)(F)C(F)(F)F`, the compound was classed as inactive in assay [1], in [2], in [3], in [4], in [5] and in assay [6]. The compound was called inactive in [7], in assay [8], in assay [9] and in assay [10].

`CN(C)Cc1ccccc1O`: the concentration at half-maximal activity (AC50) in assay [1] is 4.58 µM (active). The result in assay [2], in [3], in [4], in assay [5], in assay [6] and in assay [7] was inactive. In addition, the call in assay [8], in assay [9] and in assay [10] was inactive.

Consider `OCC(F)(F)C(F)(F)C(F)(F)C(F)(F)C(F)(F)C(F)F`, for which the compound was classed as inactive in assay [1], in [2], in assay [3], in assay [4], in assay [5] and in assay [6]. Besides, the result in assay [7], in assay [8], in assay [9] and in assay [10] was inactive.

In the case of `FC(F)(F)C(F)(F)C(F)(F)C(F)(F)C(F)(F)C(F)(F)C(F)(F)Br`, the outcome in assay [1], in assay [2], in [3], in [4], in assay [5] and in assay [6] was inactive. Moreover, the compound was called inactive in assay [7], in assay [8], in assay [9] and in [10].

As to `CC/C=C\CCOC(C)=O`, the compound was called inactive in assay [1], in [2], in assay [3], in assay [4], in assay [5] and in assay [6]. Besides, the result in [7], in assay [8], in [9] and in assay [10] was inactive.

For the origin of these results see PubChem BioAssay (EPA / NIEHS).
